# Tests used:
# Assay in all cases: PBM binding z-score (relative to random genomic background probes); higher = stronger binding; sequences stand for … in GC…GCGATTGACAGCGTAGAATGAAGG
# [1] = test system: FXR:RXRa (NR concentration 270 nM, RXRa partner concentration 90 nM)
# Procedure, shortened: (§1)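 Random background probes are the reference for binding z-scores. These scores derive from regression-normalized fluorescence on custom Agilent 4×180K protein-binding microarrays incubated 1 h with ligand-free nuclear receptor dimers. Binding was detected with antibodies against each partner (one per run).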
# [2] = test system: LXRa:RXRa (NR concentration 270 nM, RXRa partner concentration 90 nM)
# Procedure, shortened: as §1
# [3] = test system: LXRa homodimer (NR concentration 270 nM)
# Procedure, shortened: as §1
# [4] = test system: LXRb:RXRa (NR concentration 270 nM, RXRa partner concentration 90 nM)
# Procedure, shortened: as §1
# [5] = test system: LXRb homodimer (NR concentration 270 nM)
# Procedure, shortened: as §1
# [6] = test system: PPARa:RXRa (NR concentration 270 nM, RXRa partner concentration 90 nM)
# Procedure, shortened: as §1
# [7] = test system: PPARg:RXRa (NR concentration 180 nM, RXRa partner concentration 90 nM)
# Procedure, shortened: as §1
# [8] = test system: PPARg:RXRa 270nM:90nM, anti-RXR (NR concentration 270 nM, RXRa partner concentration 90 nM)
# Procedure, shortened: as §1
# [9] = test system: PPARg:RXRa 30nM:10nM, anti-RXR (NR concentration 30 nM, RXRa partner concentration 10 nM)
# Procedure, shortened: as §1
# [10] = test system: PPARg:RXRa 90nM:30nM, anti-RXR (NR concentration 90 nM, RXRa partner concentration 30 nM)
# Procedure, shortened: as §1
# [11] = test system: PPARg:RXRa DBDmut IVT, anti-RXR (DBD mutation: RXRa K156A/R161A, NR concentration 270 nM, RXRa partner concentration 90 nM)
# Procedure, shortened: as §1
# [12] = test system: PPARg:RXRa IVT, anti-PPARg (NR concentration 270 nM, RXRa partner concentration 90 nM)
# Procedure, shortened: as §1
# [13] = test system: PPARg DBDmut:RXRa IVT, anti-PPARg (DBD mutation: PPARg1 K132A/R137A, NR concentration 270 nM, RXRa partner concentration 90 nM)
# Procedure, shortened: as §1
# [14] = test system: PPARg DBDmut IVT, anti-PPARg (DBD mutation: PPARg1 K132A/R137A, NR concentration 270 nM)
# Procedure, shortened: as §1
# [15] = test system: PPARg homodimer (NR concentration 180 nM)
# Procedure, shortened: as §1
# [16] = test system: PXR:RXRa (NR concentration 270 nM, RXRa partner concentration 90 nM)
# Procedure, shortened: as §1
# [17] = test system: PXR homodimer (NR concentration 270 nM)
# Procedure, shortened: as §1
# [18] = test system: RARa:RXR (NR concentration 270 nM, RXRa partner concentration 90 nM)
# Procedure, shortened: as §1
# [19] = test system: RARa homodimer (NR concentration 270 nM)
# Procedure, shortened: as §1
# [20] = test system: RARb:RXRa (NR concentration 270 nM, RXRa partner concentration 90 nM)
# Procedure, shortened: as §1
Sequence,PBM binding z-score [1],PBM binding z-score [2],PBM binding z-score [3],PBM binding z-score [4],PBM binding z-score [5],PBM binding z-score [6],PBM binding z-score [7],PBM binding z-score [8],PBM binding z-score [9],PBM binding z-score [10],PBM binding z-score [11],PBM binding z-score [12],PBM binding z-score [13],PBM binding z-score [14],PBM binding z-score [15],PBM binding z-score [16],PBM binding z-score [17],PBM binding z-score [18],PBM binding z-score [19],PBM binding z-score [20]
TCTTGTAGATCGACAGGAGGTTAAGAAAGATCGA,-0.239,0.869,-0.338,0.656,-0.423,0.999,-0.276,1.14,2.24,1.55,0.885,0.145,0.496,0.679,-0.189,0.501,-0.189,0.459,-0.333,0.401
CAAACTAGGTCTAGAGGTCAAAGTCCGCTTCCCG,4.99,5.78,5.83,4.86,1.55,5.14,5.12,5.9,4.3,5.99,3.11,4.41,0.248,0.06,3.03,5.4,2.48,5.69,0.52,3.96
GGTATTAGTTGAAAGGGCAACCGAATGATTCTCG,1.14,1.49,1.06,1.41,0.907,2.66,3.26,5.07,3.13,4.79,0.803,1.67,1.15,0.67,2.69,1.23,1.44,1.88,2.51,2.42
CGTCCAAGGTCAGAGGAGGTCAGTGAAGACAGAT,6.02,5.57,2.4,4.09,-0.0595,4.82,3.53,3.88,0.854,2.48,1.93,3.41,0.0529,-0.477,3.97,6.58,2.7,5.37,1.91,5.22
TGAATGAGGTTATAAGATTAGGGAACGTTGCAAA,1.34,1.39,0.076,1.21,-0.0904,2.29,1.15,1.55,1.09,1.51,1.08,1.82,0.868,0.168,0.438,0.788,0.176,1.31,0.154,1.15
ACTATTAGTTGAGACGAGGGTAACCGATAGGTTG,0.247,0.035,-0.0924,-0.182,0.187,-0.0411,0.515,0.0504,0.213,0.176,0.111,0.339,0.757,0.539,0.211,0.245,0.43,0.64,0.125,0.342
AGAAGGAGGTTAAGATCAGGGAAACAGAATACAT,1.65,1.79,0.422,2.19,1.11,2.82,1.84,1.67,0.855,1.19,1.24,1.78,1.73,0.272,2.06,1.5,1.36,1.51,1.44,1.85
ACTAGTTGGTCAGCTGAAGTCACACACAATTCGG,-0.0902,-0.0916,0.115,0.118,0.19,-0.0344,0.754,0.0912,-0.0266,0.0351,0.924,0.828,0.539,0.649,0.462,-0.105,-0.357,0.136,0.213,0.828
GCGACTGGGGCATCCGCAGGTTACCATAACTTAA,-0.134,-0.356,-0.324,0.722,-0.515,1.06,0.756,0.848,-0.543,0.0228,3.8,3.27,-1.11,-0.898,-0.268,0.263,-0.637,0.49,-1,0.89
CCTACTGGGCCATTCCGAGGTCATTGATCATATG,2.71,3.36,4.85,3.28,0.27,3.5,1.58,2.59,0.281,1.54,4.18,4.34,0.312,-0.485,1.24,4.4,4.22,3.88,0.0189,2.63
ACTATTAGTTGAGACGATGGCAACCGATAGGTTG,-0.242,-0.267,0.0381,-0.527,0.0838,-0.263,0.598,-0.0569,0.0135,-0.0627,0.172,0.0295,0.79,1.06,0.664,-0.242,-0.102,-0.204,0.657,-0.199
CCTTACGGGTCACTGACACGTTATAGCATTTGGA,5.87,3.87,0.355,3.38,0.0224,5.4,4.48,4.55,1.45,3.25,3.57,3.64,1.42,0.499,1.94,3.1,0.171,3.98,0.948,3.99
GTACCAAGGTGTATAGGTCGTTGATGAGTAGGCG,0.26,0.421,-0.0152,0.029,-0.37,0.871,0.775,0.814,0.27,0.71,0.000885,0.719,-0.0523,0.342,0.75,0.265,0.0316,0.833,0.17,0.755
CCGAGTAGGGTATGGGGCATTCAGGCAACGGTGA,-0.164,-0.318,-0.305,0.261,-0.00353,1.14,2.09,3.6,1.5,3.18,0.659,1.58,-0.658,-0.796,0.951,-0.379,-0.14,-0.154,0.135,0.278
CGTGCTAGGTCATGGTCAGCTAATCTACAGTATG,3.55,2.46,0.0428,1.84,-0.338,3.36,2.98,2.8,0.471,2.11,4.45,4.25,0.168,-0.51,1.36,1.5,-0.399,2.51,-0.32,3.94
TCATATAGGTAAATGCTAGGTGTAAGTCCGATCT,0.454,0.941,0.2,0.659,-0.0969,1.05,0.749,2.17,3.9,2.97,3.8,1.94,0.286,1.15,0.2,0.655,-0.0284,0.00446,1.01,0.377
CAAACTAGGTCACCGGAAGGTCAAGGTCCGCATG,5.96,5.56,3.66,4.58,0.998,5.83,9.82,7.78,5.66,8.09,8.67,8.88,2.07,0.589,8.45,5.6,1.49,7.28,2.79,5.37
CCTACTGGGCCAAGGGCATTGATCAGTCAAAGCA,-0.551,-0.572,-0.484,-0.601,-1.35,1.1,2.48,3.44,1,2.55,2.73,3.65,-0.869,-1.53,0.181,-0.452,-0.173,-0.637,-1.18,0.896
TCAGACAGGTGAAGGTCACTCAGGTACGCAGTCG,3.13,3.62,1.36,3.13,0.146,3.72,2.39,3.12,3.84,3.76,3.07,2.84,0.351,0.266,2.38,4.02,0.556,3.78,0.971,4.01
GCTAGTTGGTCAGTAAAAGGTCATACACCGGTCG,3.17,4.37,5.64,3.93,0.896,4.45,2.95,4.03,2.15,3.55,0.651,2.38,-0.0949,-0.0441,3.01,4.5,1.09,5.05,1.09,3.94
CCGACTGGGGCATATGGTTACCATAAGCCAGCCC,-0.611,-0.598,-0.857,-0.657,-1.1,0.208,1.47,1.94,0.491,1.32,1.89,2.21,-0.616,-1.62,-0.697,-0.746,-0.567,-0.363,-0.355,0.172
CATACAGTGTCAGCTAGGCCAGAGTAGGGACGGC,-0.279,-0.284,-0.667,-0.652,0.0378,-0.3,0.467,-0.284,-0.315,-0.243,-0.0696,0.608,0.171,-0.0038,-0.0558,-0.453,-0.457,-0.228,0.038,1.04
CCGACTGGGGCATAAGGTTACCTTAAGCCAGCCC,0.144,2.16,-0.305,0.631,-1.36,1.9,2.04,3.18,0.872,2.64,2.68,3.27,-0.344,-1.61,0.545,0.197,-0.44,1.22,-0.764,1.49
CAGCCTAGGTCAGGGTCAGTATAGGAGGAACGTT,3.28,2.28,0.154,2.3,-0.746,3.73,2.37,2.52,0.577,1.52,1.2,2.57,0.511,-0.598,1.63,2.38,0.127,3.04,0.15,4.31
AGTAGTTGGTCAGCTGAGGTCACACACAATTCGG,4.48,3.37,2.92,3.55,0.79,3.63,1.63,2.33,0.674,1.56,1.18,2.65,0.554,0.308,3.34,5.41,2.54,4.6,1.53,3.63
GATACAGGGTCAAGGCCAGTGTACGCGTATTGAT,6.59,4.26,-0.145,3.52,-0.211,5.6,5.69,5.76,2.44,4.1,2.53,3.95,0.493,-0.124,2.17,3.97,0.209,4.47,0.237,4.41
CAGCCTAGGCCAGGGCCAGTATAGGAGGAACGTT,-0.702,-1.16,-0.761,-1.14,-1.72,-0.754,0.0393,-1.36,-0.853,-1.1,-0.58,-0.938,-1.07,-1.68,-1.39,-1.04,-0.58,-0.83,-0.971,-0.0787
CCGACTGGGGCAGAAGGGTTACCATACCATCCGG,-0.34,-0.358,-0.422,-0.143,-0.958,0.847,1.13,1.14,-0.416,0.389,1.09,1.56,-0.531,-1.22,0.108,-0.0806,-0.804,0.392,-0.582,0.984

# Source: the supplement of paper PMC6555819
